# Hit rate of the full screen: of about 4,800 compounds, about 420 (8.8%) showed an effect of 50% or more. Shown is part of a subset that was picked to be rich in strong results.
# Tested on: Plasmodium falciparum
# Assay: Confirmatory screen in NF54 nanoGlo assay, in single point, at 2uM, 72h
# Format: functional, Erythrocyte
# Settings: timepoint 72 hour
row,Compound,% Inhibition [%]
1,N#C[C@@H](C(=O)NCc1cccnc1)c1nc(-c2ccccc2)cs1,-1
2,COc1ccc(CNC(=O)c2cc(C(=O)c3ccc(F)cc3)c[nH]2)cc1,-11
3,O=C(NCC1CC1)c1cn[nH]c1-c1ccccc1,-1
4,CCC(C)(C)c1ccc(OCC(=O)Nc2cccc(C(=O)CC(=O)Nc3ccc(Oc4ccccc4)cc3)c2)c(C(C)(C)CC)c1,-4
5,O=C(c1ccco1)N1CC(n2cnnc2[C@@H]2CCCO2)C1,-2
6,CN1CCN(Cc2cc3cc4c(cc3nc2-c2ccc(Cl)cc2)OCO4)CC1=O,53
7,COc1cccc(N2CCN(C3=NC(=O)[C@@H](C#N)C4(CCCC4)N3)CC2)c1,2
8,c1ccc(-c2cn[nH]c2N2CCNCC2)cc1,-7
9,C#Cc1cc(C(F)(F)F)cc(C#N)c1N,5
10,Cc1csc([C@@H](C#N)C(=O)c2ccncc2)n1,-11
11,Cc1ccccc1CNC(=O)CN(C(C)C)C1CCOCC1,21
12,C[C@H]1CCCN(C(=O)CNC(=O)Cc2ccccc2)CC1,-9
13,O=C(c1[nH]nc(C2CC2)c1Br)N1CCC12CCC2,-8
14,Cc1cc(C)cc(-c2cc3nc(C)cc(N4CCC(C(=O)Nc5ccc(C)c(Cl)c5)CC4)n3n2)c1,0
15,Cc1cc(CN2C(=O)NC3(CCCCC3)C2=O)no1,-4
16,Cc1ccc(S(=O)(=O)Nc2c(S(=O)(=O)c3ccc(C)cc3)c3nc4ccccc4nc3n2CCC(C)C)cc1,98
17,Cc1ccc(S(=O)(=O)c2c(C)cc(-c3ccccc3)nc2N2CCOCC2)cc1,0
18,O=C(NC1CCOCC1)c1ccc(-c2ccc(F)c(F)c2F)cn1,6
19,CN(C(=O)Cc1cc(Br)ccc1F)c1nncn1C,9
20,CC(C)CC[C@@H](CCNCCN(C)C)c1ccc(Cl)cc1,96
21,O=C(NCCc1c(Cl)cccc1Cl)[C@@H]1CCCc2[nH]cnc21,-2
22,Fc1ccccc1N1CCN(C2CCN(Cc3c[nH]c4ccccc34)CC2)CC1,4
23,O=C(OCc1ccc(C(F)(F)F)nc1)c1ccc(C(F)(F)F)nc1,7
24,CC(C)(C)OC(=O)N1CCC[C@H]1C(=O)n1ccnc1,-2
25,CCC(=O)N1CCc2sc(C(=O)NC3CCN(Cc4ccccc4)CC3)cc2C1,-5
26,COc1ccc2c(NC(=O)Cc3c(C)noc3C)n[nH]c2c1,0

row,Compound,% Inhibition [%]
1,COc1ccc2c(c1)/C(=C1/SC(C(C)=O)=C(c3ccccc3)S1)C(=S)C(C)(C)N2C(=O)Nc1ccc(Cl)c(Cl)c1,-7
2,COc1cccc(CNCc2ccc3c(c2)OCO3)c1OCc1ccc(Cl)cc1Cl,-3
3,CC[C@H]1Cn2c(C(=O)N3CCN(C(=O)c4ccco4)CC3)cc3c(Cl)ccc(c32)O1,-17
4,CCN1C(=O)C[C@H](C(=O)Nc2cnc3ccccc3c2)[C@H]1c1nccn1CC,2
5,COc1ccccc1N(Cc1ccccc1)C1=NC(=[N+](Cc2ccccc2)c2ccccc2OC)c2ccccc21,74
6,O=C(Cc1ccc(N(Cc2cccc(F)c2)C(=O)C2CCCC2)cc1)NCCN1CCCC1,21
7,CCN1CCC(CCNC(=O)c2cc3c(s2)N(CC)CCCC3)CC1,-7
8,COc1cc(N)ccc1OCC(F)F,2
9,CCN(CCN(C)C)C(=O)c1cccc(-c2ccc3nccc(N)c3c2)c1,70
10,Cc1cccc(CN(Cc2cccc(C)n2)C[C@H]2CCCCO2)n1,90
11,C#CCN(C(=O)c1cnn(CC(C)C)c1C(F)F)c1nccs1,-1
12,Cc1cc(C)cc(Nc2nc(C)cc(=O)n2CC(=O)Nc2ccc(C)cc2Br)c1,-8
13,CC(=O)Nc1ccccc1CC(c1c[nH]c2ccccc12)c1c[nH]c2ccccc12,0
14,Nc1nccnc1C(=O)NCc1ccc(Cn2ccnc2)cc1,-5
15,CCNC(=O)C(=O)NCc1ccc(OC)cc1,-17
16,N#Cc1cnc(NC2CC3CCC2C3)cn1 (configuration not stated),-8
17,CCOC(=O)c1ccc(N2CCN(Cc3ccccc3)CC2)c(NC(=O)COc2ccc(Cl)cc2C)c1,-4
18,O=C(C[C@H]1CCN(C(=O)c2ccc(F)cc2)C1)NC1CC1,-11
19,O=C(OCC(=O)N1CCN(Cc2ccccc2)CC1)c1nccc2ccccc12,1
20,COC[C@H](NCCc1cc(F)cc2c1OCOC2)C1CC1,63
21,c1cc(-c2noc(C3CC3)n2)nc(N2CCNCC2)n1,-12
22,CC(=O)c1cccc(NC(=O)Cn2c(=O)n(CCc3ccccc3)c(=O)c3ccccc32)c1,7
23,COc1cc(C(=O)Nc2scnc2C)cc(OC)c1OC,-1
24,COc1ccc(S(=O)(=O)N2CCN(Cc3noc(CCC(=O)N(C)Cc4ccccc4)n3)CC2)cc1,-6
25,CC1=NN(c2ccccc2)C(O)C1C(c1ccccc1O)C1C(C)=NN(c2ccccc2)C1O (configuration not stated),-7
26,O=C(Nc1cc(N2CCCS2(=O)=O)ccc1O)c1cccc(Oc2cccc(C(F)(F)F)c2)c1,100
